Several values for one entry are separate records, joined by “and”; a condition that tells them apart may be missing. Equal entries are not always repeated. Records with an inconclusive call do not appear. Activity calls are given as the source filed them. Unless noted, the call rests on the fitted dose curve.
Legend:
[1] = molecular target: Estrogen receptor (Homo sapiens) (UniProt P03372); experiment: qHTS assay for small molecule antagonists of estrogen receptor alpha signaling (AID 588513; active means well fitted curve in the direction sought with a large enough effect in the signal ratio, with a control signal flat, not every such curve was filed as active; the % refers to the signal ratio; further: on the % scale 0 is the no-effect control and ±100 the full control effect)
Estrogen receptor (Homo sapiens), sequence (P03372 whole entry, looked up): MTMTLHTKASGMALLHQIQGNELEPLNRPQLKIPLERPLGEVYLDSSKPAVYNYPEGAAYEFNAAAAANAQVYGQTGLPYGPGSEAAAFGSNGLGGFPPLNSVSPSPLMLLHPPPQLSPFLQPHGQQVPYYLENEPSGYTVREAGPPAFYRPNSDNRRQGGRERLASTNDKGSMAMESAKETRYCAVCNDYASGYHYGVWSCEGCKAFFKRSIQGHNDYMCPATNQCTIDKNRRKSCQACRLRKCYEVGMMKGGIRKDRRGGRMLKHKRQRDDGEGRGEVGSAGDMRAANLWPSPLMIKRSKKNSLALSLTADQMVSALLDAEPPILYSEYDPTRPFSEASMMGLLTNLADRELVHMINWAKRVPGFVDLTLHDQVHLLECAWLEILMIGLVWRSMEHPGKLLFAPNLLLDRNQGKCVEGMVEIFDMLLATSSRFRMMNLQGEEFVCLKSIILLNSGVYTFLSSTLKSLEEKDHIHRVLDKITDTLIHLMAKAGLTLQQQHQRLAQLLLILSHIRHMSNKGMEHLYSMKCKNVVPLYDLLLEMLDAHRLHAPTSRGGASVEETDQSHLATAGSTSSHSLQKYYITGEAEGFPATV
Summary of the method: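 ER-alpha-UAS-bla GripTite HEK 293 cells in 2% charcoal/dextran-treated FBS medium; compounds titrated (1:2, duplicate), then stimulated with 0.5 nM 17-beta-estradiol for 18 h at 37C. CCF4 beta-lactamase fluorescence; Hill-fit IC50 and efficacy.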

[2] = qHTS assay for small molecule agonists of the antioxidant response element (ARE) signaling pathway (AID 651741; active means well fitted activation curve with a large enough effect in the signal ratio; the % refers to the signal ratio; further: % of control where 0% means no effect)
Summary of the method: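 HepG2 ARE-bla cells plated at 2,000 cells/well and incubated 5 h at 37 C/5% CO2 received 23 nL compound in DMSO. After 16 h at 37 C, LiveBLAzer B/G FRET substrate was applied for 2 h at room temperature and fluorescence read.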

[3] = qHTS assay for small molecule activators of the nuclear factor-kappa B (NF-kB) signaling pathway (AID 651749; active means well fitted activation curve with a large enough effect in the signal ratio; the % refers to the signal ratio; further: series mostly up to about 77 µM; % of control where 0% means no effect); settings: NF-kB-bla ME-180 cells, beta-lactamase FRET ratio, 16 h; activation: active compounds read high
Summary of the method: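 Incubation lasted 16 hr at 37C in 5% CO2 after 23 nL compound addition to ME-180 NF-kB-bla cells. Activation appears as beta-lactamase-mediated FRET loss.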

[4] = molecular target: Glucocorticoid receptor (Homo sapiens) (UniProt P04150); experiment: qHTS assay for small molecule antagonists of glucocorticoid receptor signaling (AID 588533; active means well fitted inhibition curve with a large enough effect in the signal ratio, with a control signal flat, not every such curve was filed as active; the % refers to the signal ratio; further: on the % scale 0 is the no-effect control and ±100 the full control effect)
Glucocorticoid receptor (Homo sapiens), sequence (P04150 whole entry, looked up): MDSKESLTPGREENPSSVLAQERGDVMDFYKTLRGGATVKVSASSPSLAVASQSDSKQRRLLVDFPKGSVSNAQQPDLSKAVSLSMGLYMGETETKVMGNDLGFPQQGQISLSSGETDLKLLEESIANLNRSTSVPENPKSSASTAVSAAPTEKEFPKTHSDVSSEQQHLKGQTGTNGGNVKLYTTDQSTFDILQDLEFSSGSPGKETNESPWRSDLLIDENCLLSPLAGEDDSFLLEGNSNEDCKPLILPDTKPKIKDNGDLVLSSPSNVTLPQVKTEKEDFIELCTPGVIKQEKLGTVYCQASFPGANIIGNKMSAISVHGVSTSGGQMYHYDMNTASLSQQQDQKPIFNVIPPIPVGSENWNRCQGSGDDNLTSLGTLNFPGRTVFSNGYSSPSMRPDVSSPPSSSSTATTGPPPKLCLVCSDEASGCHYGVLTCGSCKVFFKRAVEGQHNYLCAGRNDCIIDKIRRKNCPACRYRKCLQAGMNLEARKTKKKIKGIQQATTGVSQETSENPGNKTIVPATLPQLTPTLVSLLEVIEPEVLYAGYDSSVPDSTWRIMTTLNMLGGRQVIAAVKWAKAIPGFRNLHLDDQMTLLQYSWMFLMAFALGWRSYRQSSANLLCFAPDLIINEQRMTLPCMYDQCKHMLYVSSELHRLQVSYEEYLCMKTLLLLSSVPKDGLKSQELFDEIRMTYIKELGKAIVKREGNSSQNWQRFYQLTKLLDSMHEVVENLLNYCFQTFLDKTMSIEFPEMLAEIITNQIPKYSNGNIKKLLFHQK
Summary of the method: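 Antagonist-mode qHTS: compound titrations added to GRE-bla HeLa cells, then dexamethasone 2 nM final; 18 h, 37 C. CCF4 FRET fluorescence normalized to dexamethasone and DMSO; IC50 from Hill fit.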

[5] = molecular target: Peroxisome proliferator-activated receptor delta (Homo sapiens) (UniProt Q03181); experiment: qHTS assay for small molecule antagonists of peroxisome proliferator-activated receptor delta signaling (AID 588535; active means well fitted inhibition curve with a large enough effect in the signal ratio, with a control signal flat, not every such curve was filed as active; the % refers to the signal ratio)
Peroxisome proliferator-activated receptor delta (Homo sapiens), sequence (Q03181 whole entry, looked up): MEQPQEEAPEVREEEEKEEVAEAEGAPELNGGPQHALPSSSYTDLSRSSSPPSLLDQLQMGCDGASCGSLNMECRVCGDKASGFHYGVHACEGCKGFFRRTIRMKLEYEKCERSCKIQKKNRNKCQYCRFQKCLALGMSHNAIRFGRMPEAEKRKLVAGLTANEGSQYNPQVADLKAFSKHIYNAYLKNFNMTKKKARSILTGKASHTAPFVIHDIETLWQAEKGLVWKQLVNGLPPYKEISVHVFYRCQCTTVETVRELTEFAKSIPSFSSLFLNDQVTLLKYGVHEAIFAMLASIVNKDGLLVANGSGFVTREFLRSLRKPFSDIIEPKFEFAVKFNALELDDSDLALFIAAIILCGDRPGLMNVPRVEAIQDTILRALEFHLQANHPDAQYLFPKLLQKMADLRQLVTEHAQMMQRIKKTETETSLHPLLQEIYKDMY
Summary of the method: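 Cells were seeded at 4000 per well in assay medium containing 2% charcoal/dextran FBS and held 5 hrs at 37 C. Compounds were then added for 18 hrs. CCF4 substrate was applied for 2 hrs at room temperature before fluorescence reading.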

[6] = molecular target: Vitamin D3 receptor (Homo sapiens) (UniProt P11473); experiment: qHTS assay for small molecule antagonists of vitamin D receptor signaling (AID 588541);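 further: receptor activated by calcitriol during compound treatment; series mostly up to about 77 µM; on the % scale 0 is the no-effect control and ±100 the full control effect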
Vitamin D3 receptor (Homo sapiens), sequence (P11473 whole entry, looked up): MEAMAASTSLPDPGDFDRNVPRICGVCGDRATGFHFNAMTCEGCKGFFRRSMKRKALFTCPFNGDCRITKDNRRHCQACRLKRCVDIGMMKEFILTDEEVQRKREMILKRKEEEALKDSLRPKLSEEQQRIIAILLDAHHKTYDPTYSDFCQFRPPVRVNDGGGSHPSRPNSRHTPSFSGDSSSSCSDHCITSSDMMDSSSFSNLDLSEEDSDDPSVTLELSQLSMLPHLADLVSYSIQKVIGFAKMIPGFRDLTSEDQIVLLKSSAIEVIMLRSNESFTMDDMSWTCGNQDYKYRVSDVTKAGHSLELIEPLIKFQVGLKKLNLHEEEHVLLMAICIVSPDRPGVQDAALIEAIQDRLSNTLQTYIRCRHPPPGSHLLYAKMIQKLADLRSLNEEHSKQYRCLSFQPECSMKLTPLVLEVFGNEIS
Summary of the method: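 VDR-UAS-bla HEK293T cells in 2% charcoal-stripped FBS were stimulated with 1-alpha,25-dihydroxyvitamin D3 (3 nM final) plus compound for 16 h at 37 C. The beta-lactamase CCF4 readout was normalized to 50 nM agonist and DMSO, and Hill fits gave IC50.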

[7] = molecular target: Androgen receptor (Homo sapiens) (UniProt P10275); experiment: qHTS assay for small molecule agonists of androgen receptor signaling (AID 588515; active means well fitted curve in the direction sought with a large enough effect in the signal ratio, with a control signal flat; the % refers to the signal ratio; further: on the % scale 0 is the no-effect control and ±100 the full control effect); settings: AR-UAS-bla HEK293, beta-lactamase ratio, agonist 16 h; activation: active compounds read high
Androgen receptor (Homo sapiens), sequence (P10275 whole entry, looked up): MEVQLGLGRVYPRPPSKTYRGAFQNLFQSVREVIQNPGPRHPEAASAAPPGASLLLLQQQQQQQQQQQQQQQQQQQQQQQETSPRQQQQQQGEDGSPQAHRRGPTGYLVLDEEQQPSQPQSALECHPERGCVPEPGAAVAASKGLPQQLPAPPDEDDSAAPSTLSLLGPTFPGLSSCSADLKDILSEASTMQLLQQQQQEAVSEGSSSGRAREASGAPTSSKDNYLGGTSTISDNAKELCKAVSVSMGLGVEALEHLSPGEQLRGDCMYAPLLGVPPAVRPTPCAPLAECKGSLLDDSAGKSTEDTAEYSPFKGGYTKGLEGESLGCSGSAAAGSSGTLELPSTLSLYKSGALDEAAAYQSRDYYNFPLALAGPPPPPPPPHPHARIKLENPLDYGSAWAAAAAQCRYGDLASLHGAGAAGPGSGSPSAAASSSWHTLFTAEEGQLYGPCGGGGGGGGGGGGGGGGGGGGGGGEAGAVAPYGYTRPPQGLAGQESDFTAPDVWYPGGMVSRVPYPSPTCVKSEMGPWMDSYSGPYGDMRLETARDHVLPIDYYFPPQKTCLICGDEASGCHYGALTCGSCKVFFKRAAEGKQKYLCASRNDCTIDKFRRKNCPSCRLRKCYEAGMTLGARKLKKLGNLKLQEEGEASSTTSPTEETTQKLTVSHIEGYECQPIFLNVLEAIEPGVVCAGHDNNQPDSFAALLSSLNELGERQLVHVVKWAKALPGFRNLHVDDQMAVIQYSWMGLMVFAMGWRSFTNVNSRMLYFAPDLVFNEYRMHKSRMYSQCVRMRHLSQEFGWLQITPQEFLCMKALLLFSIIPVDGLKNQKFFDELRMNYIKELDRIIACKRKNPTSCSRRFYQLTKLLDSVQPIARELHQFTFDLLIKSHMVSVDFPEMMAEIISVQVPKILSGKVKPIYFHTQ
Summary of the method: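 EC50 and efficacy came from Hill fits of titrations (up to 92 uM) normalized to 30 nM R1881 as 100% and DMSO as 0%. Compound exposure was 16 h at 37 C on AR-UAS-bla HEK293 cells, with a 405/460/530 nm CCF4 fluorescence read.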

[8] = molecular target: Androgen receptor (Homo sapiens) (UniProt P10275); experiment: qHTS assay for small molecule antagonists of androgen receptor signaling (AID 588516; active means well fitted curve in the direction sought with a large enough effect in the signal ratio, with a control signal flat, not every such curve was filed as active; the % refers to the signal ratio; further: on the % scale 0 is the no-effect control and ±100 the full control effect)
Summary of the method: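 AR-UAS-bla GripTite HEK 293 cells (2000/well) treated with compound titrations plus 10 nM R1881 for 16 h at 37C. Beta-lactamase read by CCF4 FRET (460/530 nm); IC50 from Hill fits, normalized to R1881 and DMSO control wells.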

[9] = molecular target: Bile acid receptor (Homo sapiens) (UniProt Q96RI1); experiment: qHTS assay for small molecule antagonists of farnesoid X receptor signaling (AID 588526); further: on the % scale 0 is the no-effect control and ±100 the full control effect
Bile acid receptor (Homo sapiens), sequence (Q96RI1 whole entry, looked up): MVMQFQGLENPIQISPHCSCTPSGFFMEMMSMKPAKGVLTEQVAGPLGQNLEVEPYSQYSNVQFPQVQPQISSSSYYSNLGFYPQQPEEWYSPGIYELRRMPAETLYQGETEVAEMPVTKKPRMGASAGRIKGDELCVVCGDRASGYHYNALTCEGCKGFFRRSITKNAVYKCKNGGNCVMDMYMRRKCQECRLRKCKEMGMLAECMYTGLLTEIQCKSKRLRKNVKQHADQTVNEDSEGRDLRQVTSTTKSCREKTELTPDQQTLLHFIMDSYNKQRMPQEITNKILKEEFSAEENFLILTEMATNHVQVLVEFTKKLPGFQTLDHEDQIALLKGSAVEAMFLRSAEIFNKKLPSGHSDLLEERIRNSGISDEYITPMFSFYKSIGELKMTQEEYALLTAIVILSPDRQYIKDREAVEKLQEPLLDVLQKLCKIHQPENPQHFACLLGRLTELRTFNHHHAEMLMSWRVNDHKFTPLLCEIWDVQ
Summary of the method: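 Antagonist mode: titrated compounds tested against chenodeoxycholic acid stimulation (normalized to 50 uM CDCA and DMSO) in GeneBLAzer HEK293T cells for 16 h. Beta-lactamase read by CCF4 fluorescence; IC50 from Hill fits.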

[10] = molecular target: Glucocorticoid receptor (Homo sapiens) (UniProt P04150); experiment: qHTS assay for small molecule agonists of glucocorticoid receptor signaling (AID 588532; active means well fitted curve in the direction sought with a large enough effect in the signal ratio, with a control signal flat; the % refers to the signal ratio;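 further: 100% = dexamethasone at 0.1 µM and 0% = DMSO only wells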); settings: HeLa MMTV-bla, beta-lactamase ratio, agonist, 18 h; active compounds read high; percent of dexamethasone control, DMSO zero
Summary of the method: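 MMTV-bla HeLa beta-lactamase reporter cells in 1% charcoal/dextran FBS medium, compounds up to 92 uM for 18 h at 37 C, CCF4 readout; normalized to 0.1 uM dexamethasone (100%), EC50 and efficacy from Hill fits.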

Brc1ccc(Br)c(Br)c1
inactive: Potency [1] | Potency [2] | activation [3] -0.374%

Cc1cc(C)c(N)c(Cl)c1
inactive: Potency [1] | Potency [4] | Potency [5] | Potency [2]

C=CC(=O)NC(C)(C)CS(=O)(=O)O
inactive: Potency [1] | Potency [5] | Potency [6] | activation [3] -1.64% and -0.911%

OCCC(F)(F)C(F)(F)C(F)(F)C(F)(F)C(F)(F)C(F)(F)C(F)(F)C(F)(F)F
inactive: Potency [1] | activation [7] 13.8% | outcome [8] | Potency [5] | activation [3] 1.52%

CCOC(=O)CCCCCCCCC(=O)OCC
inactive: Potency [1] | Potency [6] | Potency [2]

CC(C)(C)c1n[nH]c(=O)n(N)c1=O
inactive: Potency [1] | activation [7] 8.74% | outcome [8] | Potency [9] | activation [10] 14.6% | Potency [4] | Potency [6] | activation [3] 0.103%

CC1(C)C(C=C(Cl)Cl)[C@H]1C(=O)OCc1cccc(Oc2ccccc2)c1 (stereo not given in full)
inactive: Potency [1] | outcome [8] | Potency [5] | Potency [6]

CC(=O)OC(C)(C)C1CC=C(C)CC1 (stereo not given)
inactive: Potency [1] | Potency [5] | Potency [2]

Nc1nc(N)nc(-c2ccccc2)n1
inactive: Potency [1] | Potency [5] | Potency [2] | activation [3] 0.267%

NCCCCCCCCCCC(=O)O
inactive: Potency [1] | outcome [8] | Potency [9] | Potency [4] | Potency [5] | Potency [6] | Potency [2] | activation [3] -0.282%

CC1(C)CC(N)CC(C)(CN)C1 (stereo not given)
inactive: Potency [1] | Potency [5] | Potency [2] | activation [3] -0.653%

CCCCCCCCCCCCCCO
inactive: Potency [1] | Potency [6] | Potency [2]

CCOC(=O)c1ccccc1C
inactive: Potency [1] | Potency [9] | activation [10] 10.9% | Potency [2]

CCC(C)(C)C1CCC(O)CC1 (stereo not given)
inactive: Potency [1] | Potency [5] | Potency [6] | Potency [2] | activation [3] -0.533%

c1ccc(OCCOc2ccccc2)cc1
inactive: Potency [1] | Potency [4] | Potency [5] | Potency [6] | activation [3] -1.28%

CN(C)C(=O)Nc1ccccc1
inactive: Potency [1] | Potency [5] | Potency [6] | activation [3] -1.78%

CCC(=O)C1C(=O)CC(C(=O)O)CC1=O (stereo not given)
inactive: Potency [1] | activation [7] -3.36% | Potency [9] | activation [10] 6.99% | Potency [6] | activation [3] 0.776%

CSC(=O)c1cccc2nnsc12
inactive: Potency [1] | outcome [8] | activation [10] -11.5% | Potency [5] | Potency [6]

Cn1sccc1=O
inactive: Potency [1] | Potency [9] | activation [10] 2.87% | Potency [4]

CCCCCCCC(=O)OC
inactive: Potency [1] | Potency [5] | Potency [6] | Potency [2] | activation [3] -1.19%

Fc1ccc(Br)cc1
inactive: Potency [1] | Potency [4] | activation [3] 1.17%

CC(C)(C)c1ccc(O)c(C(C)(C)C)c1
inactive: Potency [1] | Potency [9] | Potency [4] | Potency [6] | activation [3] -1.75%

CCCCCCCCCCCCO
inactive: Potency [1] | Potency [9] | Potency [5] | Potency [6] | Potency [2]

C[Si]1(C)N[Si](C)(C)N[Si](C)(C)N1
inactive: Potency [1] | Potency [2] | activation [3] -2.89%

CC(=O)OC1CCC(C(C)(C)C)CC1 (stereo not given)
inactive: Potency [1] | outcome [8] | activation [10] -9.53% | Potency [5] | Potency [6] | Potency [2]

O=[N+]([O-])C(CO)(CO)CO
inactive: Potency [1] | Potency [5] | Potency [6] | activation [3] 0.34%

COC(=O)c1ccc(C(=O)OC)cc1
inactive: Potency [1] | Potency [2] | activation [3] -0.624%

CCCCOCCOCCOCCO
inactive: Potency [1] | Potency [5] | Potency [6] | activation [3] -0.915%

CCCCCCCCCCCCCCCCN(C)C
inactive: Potency [1] | activation [7] 8.77% | outcome [8] | activation [10] -11.7% | Potency [4] | Potency [5] | Potency [2]

O=S(=O)(O)c1cc(S(=O)(=O)O)c2c(N=Nc3ccccc3)c(O)ccc2c1
inactive: Potency [1] | Potency [9] | Potency [5] | Potency [6] | Potency [2] | activation [3] 1.12%

COc1ccc(OC)c(OC)c1
inactive: Potency [1] | Potency [9] | activation [10] 0.211% | Potency [6] | Potency [2]

CC(C)OB(OC(C)C)OC(C)C
inactive: Potency [1] | Potency [4] | Potency [6] | Potency [2] | activation [3] 1.02%

CC1(C)C(=O)N(Cl)C(=O)N1Cl
inactive: Potency [1] | Potency [4] | Potency [6] | Potency [2]

c1cc(-c2ccncc2)ccn1
inactive: Potency [1] | Potency [4] | Potency [6] | activation [3] -1.45%

Cc1ccc(C(C)(C)C)c(O)c1
inactive: Potency [1] | Potency [9] | Potency [6] | Potency [2] | activation [3] 0.363%

CCOC(=O)COc1cc(-n2ncc(C(F)(F)F)c(C)c2=O)c(F)cc1Cl
inactive: Potency [1] | activation [7] -1.68% | activation [10] 13.3% | Potency [5] | Potency [6]

From PubChem BioAssay (NCATS)
